From PubChem BioAssay (NCI) come the findings set out here.

About 83,000 compounds went through this panel and 20% of them were active in at least one assay; those are over-represented in the sample as a whole.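 Note: values are percent growth. 100 is the growth of untreated cells, values between 100 and 0 indicate rising inhibition; between -100 and 0 indicates cell death.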 Active and inactive are the calls of the source. Rule for the calls: active = growth percent below 10; inactive = the rest.

The subject of the first assay is HS 578T breast. Nature of the assay: NCI-60 one-dose screen, 48 h (100 = growth as untreated, 0 = no growth, -100 = all killed). Particulars: 10 µM.
For `CC(=C(c1ccc(OCCN2CCCCCC2)cc1)c1ccc(OCCN2CCCCCC2)cc1)c1ccc(Cl)cc1`, the growth is -48% (active). On the same count and under the same terms, with `Cc1ccc(C(C)C)cc1NC(=O)c1ccccc1O` the figure was 43% (inactive). `C=CC(=O)Nc1nc(-c2cccc(NS(=O)(=O)c3cccc4c(N(C)C)cccc34)c2)cs1`: the growth was -0.555% (active). In the case of `CC(C)NC(=O)c1cc(-c2ccc(NC(=O)Nc3ccc(N4CCN(C)CC4)c(C(F)(F)F)c3)cc2)nc2cccnc12`, the growth is -42.1% (active). In the case of `COc1ccc2[nH]c(=O)c(CSc3nccc(-c4ccc(Cl)cc4)n3)cc2c1`, the growth is 37.2% (inactive). Turning to `O=C1Nc2cc(Cl)ccc2/C1=C/c1ccc(OCc2ccc(Br)cc2F)cc1`, the growth is -16.8% (active).

On to `O=C(N/N=C/c1ccc(B(O)O)o1)c1[nH]c2ccc(Br)cc2c1-c1ccccc1`, for which the growth was 0.269% (active).

Regarding `CCCS(=O)(=O)c1oc(-c2ccc(F)cc2)nc1S(=O)(=O)c1ccc(F)cc1`, the growth was 56.8% (inactive).

The next assay relates to NCI/ADR-RES ovarian. Described as above. Particulars: 10 µM.
As to `Nc1nc(-c2ccccc2)cc(-c2cc3ccccc3nc2Cl)n1`, the growth is 80.7% (inactive). Same read-out and setting: with `O=C(Cn1cc(CSc2nnc3oc4ccccc4n23)nn1)Nc1ccc(Br)cc1` the figure was 51.3% (inactive); with `O=c1oc2ccc(-c3ccc(F)cc3F)cc2c(=O)n1-c1ccc(F)c(Cl)c1`, -15.2% (active).

Consider `CN1CCN(c2ccc(Nc3nc(NCCCNC(=O)c4ccc(F)cc4)c4sccc4n3)cc2)CC1`, for which the growth was 76.2% (inactive). Still for that read-out and setting: with `CO[C@@H]1CSS[C@H]1Cn1nc(-c2ccc(Oc3ccccc3)cc2)c2c(N)ncnc21` the figure was 65.8% (inactive).

In the case of `CC(=O)Nc1ccc(-n2cnc3cc(-c4ccc(O)cc4)ccc32)cc1C`, the growth was 29.4% (inactive).

Consider `COC(=O)CC1CC1C1Cc2c(nc(N(C)S(C)(=O)=O)nc2C(C)C)-c2ccc(F)cc21` (stereo not drawn), for which the growth was 71.8% (inactive). Same read-out and setting: with `CC(=O)Nc1nc(-c2ccc(N3CCN(C)CC3)c(NS(=O)(=O)c3ccc(C(F)(F)F)cc3)c2)cs1` the figure was -18.2% (active). On the same count and under the same terms, as for `Cc1ccc(-c2ccc(SCC(=O)Nc3ccc(Cl)c(C(F)(F)F)c3)nn2)cc1`, the figure is -23.5% (active); as for `c1ccc(C(=C(c2ccc(OCCN3CCCCC3)cc2)c2ccc(OCCN3CCCCC3)cc2)C2CCCC2)cc1`, 101% (inactive).

Regarding `O=C(O)CCCCCCCCCCN1C(=O)/C(=C/c2cnc(-c3ccccc3)s2)SC1=S`, the growth is 57.5% (inactive). Take `CCN(CC)CCOc1ccc(C(=C(C)c2ccccc2)c2ccc(OCCN(CC)CC)cc2)cc1`: the growth is 29% (inactive).

For `Cc1ccc(C(=O)Nc2ccc(-n3c(C)nc4c(cnn4-c4ccccc4)c3=O)cc2)cc1`, the growth was 52.7% (inactive).

Consider `COc1ccc2[nH]c(O)c(N=NC(=O)COc3ccc(NC(=O)Nc4ccc(Cl)c(Cl)c4)cc3)c2c1`, for which the growth is 84.4% (inactive). Turning to `O=C1NC(=NC23CC4CC(CC(C4)C2)C3)N/C1=C\c1ccc2ncccc2n1`, the growth was -21% (active). On to `COC(=O)C(Cc1ccc(O)c(O)c1)NC(=O)C(CSC/C=C(\C)CCCC(C)CCCC(C)CCCC(C)C)NC(C)=O` (stereo not drawn), for which the growth was 73.8% (inactive). As for `O=C(Nc1ccncc1)c1ccc(-n2c(=O)[nH]c3ccccc3c2=O)cc1`, the growth was 103% (inactive).

Turning to `CCCCCc1ccc(S(=O)(=O)N(C(C)=O)c2cc(-c3csc(N(C)C(C)=O)n3)ccc2N2CCN(C)CC2)cc1`, the growth is 47.9% (inactive).

For `COc1ccc(-c2ccc(/C=N/NC(=O)c3[nH]c4ccc(Br)cc4c3-c3ccccc3)s2)cc1`, the growth is 59.9% (inactive). For the compound `CC(C)CCSc1nc(NC2CC2)c(C#N)c(-c2ccc(C(C)C)cc2)n1`, the growth was 108% (inactive).

Consider `O=C(Nc1nc2ccc([N+](=O)[O-])cc2s1)Nc1ccccc1I`, for which the growth is -5.83% (active). For `Cc1ccc(CSc2nc(Cl)c(C#N)c(-c3ccc(F)cc3)n2)cc1`, the growth is 72.4% (inactive). Turning to `CCN1CCN(c2ccc(NC(=O)Nc3ccc(-c4cc(C(=O)NC)c5ncccc5n4)cc3)cc2C(F)(F)F)CC1`, the growth is -65.3% (active). Same read-out and setting: with `COc1ccccc1NCc1ccc(CO)n1-c1ccc(C)cc1` the figure was 95.9% (inactive).

Turning to `CCCCCCCCCCCCCCCCCCCC(=O)NCCc1c[nH]c2ccc(OC(=O)NOCCOCCOCCOCCOCCOCCOCCOCCOCCOCCOCCOCCOCCOCCOCCOCCOCCOCCOCCOCCOCCOCCOC)cc12`, the growth is 89.3% (inactive). The same measure, in the same setting: as for `CC(=O)NCC1=C(C)C=C2C(=O)[C@](C)(O)C3(CC3)C(C)=C21`, the figure is -46.1% (active); as for `Cc1cccc2cc(-c3cc(-c4ccccc4)nc(=S)[nH]3)c(Cl)nc12`, 56.6% (inactive).

For `CO[C@H]1CSS[C@@H]1Cn1nc(-c2ccc(Oc3ccccc3)cc2)c2c(N)ncnc21`, the growth is 42.6% (inactive).

As to `CNC(=O)c1cc(-c2ccc(NC(=O)Nc3ccc(C)cc3)cc2)nc2cccnc12`, the growth is 94.3% (inactive).

Turning to `O=C(Cn1cc(CSc2nnc3oc4ccccc4n23)nn1)Nc1cccc(Cl)c1`, the growth was 53.4% (inactive). Still for that read-out and setting: with `O=C(Nc1cc(Cl)cc(Cl)c1)Nc1cc(Cl)cc(Cl)c1` the figure was -24.1% (active); with `C=CC(=O)Nc1ccc(C(=O)/C=C/c2ccc(N(C)CCF)cc2)c(O)c1`, 0.782% (active); with `CC(=C(c1ccc(OCCN2CCCCCC2)cc1)c1ccc(OCCN2CCCCCC2)cc1)c1ccc(Cl)cc1`, -97.7% (active).

As for `Cc1ccc(C(C)C)cc1NC(=O)c1ccccc1O`, the growth was 29.1% (inactive). Take `C=CC(=O)Nc1nc(-c2cccc(NS(=O)(=O)c3cccc4c(N(C)C)cccc34)c2)cs1`: the growth is -56.7% (active). On to `CC(C)NC(=O)c1cc(-c2ccc(NC(=O)Nc3ccc(N4CCN(C)CC4)c(C(F)(F)F)c3)cc2)nc2cccnc12`, for which the growth was -61.7% (active). With `COc1ccc2[nH]c(=O)c(CSc3nccc(-c4ccc(Cl)cc4)n3)cc2c1`, the growth is 12.2% (inactive). On the same count and under the same terms, as for `O=C1Nc2cc(Cl)ccc2/C1=C/c1ccc(OCc2ccc(Br)cc2F)cc1`, the figure is -71% (active); as for `O=C(N/N=C/c1ccc(B(O)O)o1)c1[nH]c2ccc(Br)cc2c1-c1ccccc1`, -34.6% (active); as for `CCCS(=O)(=O)c1oc(-c2ccc(F)cc2)nc1S(=O)(=O)c1ccc(F)cc1`, -52.2% (active).
